# Experimental data published in PubChem BioAssay AID1645870 (National Center for Advancing Translational Sciences (NCATS), 2021).
# Where “and” joins values, the source holds several entries; their conditions need not be identical. Identical values can stand only once. The campaign covered roughly 59,000 compounds. About 1,500 (2.5%) were called active. Another 10% or so got no clear call; they are omitted. The entries come from a sample that favours actives as a whole. A number with no mark means an inactive call. The call rests on the fitted dose curve; in most records, active means well fitted inhibition curve with a large enough effect; inconclusive means small, poorly fitted or top-dose-only effect; inactive means flat fitted curve, though single readings scatter.
# Molecular target: N-terminal Xaa-Pro-Lys N-methyltransferase 1 (Homo sapiens) (UniProt Q9BV86)
# Sequence (Q9BV86 whole entry, looked up): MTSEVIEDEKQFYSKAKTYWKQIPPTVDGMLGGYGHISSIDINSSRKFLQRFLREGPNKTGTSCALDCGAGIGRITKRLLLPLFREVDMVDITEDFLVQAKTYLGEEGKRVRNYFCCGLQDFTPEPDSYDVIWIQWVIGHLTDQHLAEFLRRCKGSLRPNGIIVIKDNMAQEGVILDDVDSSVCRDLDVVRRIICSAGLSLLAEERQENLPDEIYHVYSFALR
# Experiment: Primary qHTS for Inhibitors of N-terminal methyltransferase 1 (NTMT1): MTaseGlo Assay; further: nearly all actives have a fitted effect of over 65% in size;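 on activity change, negative = inhibition: plate controls were DMSO vehicle for no effect and no enzyme for full effect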
# Conditions: NTMT1 MTase-Glo SAH luminescence, purified enzyme; series mostly up to 114 µM; activity change, negative = inhibition: at the top concentration
# Description: Assay Submitter (PI): Rong Huang Ph.D.
# Purdue University, West Lafayette, IN 47907
# The N-terminal methytransferase 1 is the first methyltransferase that methylates protein alpha-N-amines and plays an important role in regulating cell mitosis, chromatin interactions and DNA repair. It is observed to be over-expressed in various cancer patient tissues like malignant melanoma and colorectal cancer tissues. Knockdown of NTMT1 in cancer cells causes cell mitotic defects and enhances sensitivity to DNA damaging chemotherapeutics. […] These critical cellular processes in which NTMT1 is implicated, coupled with emerging links to cellular dysfunction, strengthen the inference that NTMT1 is a compelling novel anticancer target. Progress have been made in understanding the molecular properties of NTMT1 and the biological consequences of protein alpha-N-terminal methylation, but there are no specific small molecule probes available for NTMT1 to fully characterize its MTase activity. To address this unmet need, a panel of assay is created and established to enable quantitative high-throughput screening (qHTS) for novel, potent, and selective small molecule NTMT1 inhibitors. Two orthogonal qHTS that use different reagents (ThioGlo vs. MTaseGlo) are developed for primary robotic screening against the NCATS chemical library of more than 400,000 small molecules. Identified inhibitors are reacquired, validated, and further characterized.
# MTaseGlo Assay is a luminescence screen that measure the activity of methyltransferases based on the reaction product S-adenosyl homocysteine (SAH). The substrate SAM is converted to SAH upon enzyme activation. MTase-Glo reagent and detection solution convert SAH to ATP and measure the light from the luciferase reaction.
# Materials: NTMT1 enzyme, substrate SPKRIA, control peptide RCC1-6 is provided by the Huang laboratory.
# SEQUENCE No. (e.g., 1, 2, 3, etc.); […] (e.g., Cells, Incubation, Reagent, etc.); VALUE; DESCRIPTION
# 1; Enzyme; 3 uL; Dispense enzyme mixture (final concentrations of 125 nM NTMT1 and 100 uM SAM) into Greiner 1536-well white / solid bottom assay plate (Greiner Bio One, Monroe, NC).
# 2; Compounds; 23 nL; Compounds and controls were transferred via a Kalypsys Pin Tool (Wako USA) equipped with a 1536-slotted pin array (Wako Automation, Richmond, VA)
# 3; Incubation; 15 min; Incubate at room temperature
# 4; Substrate; 1 uL; Dispense 1 uL of substrate at final concentration of 1 uM. Buffer solution was dispensed in control wells. The assay plate was covered with metal lids.
# 5; Incubation; 30 min; Incubate at room temperature, protected from lights.
# 6; Reagent; 1 uL; Dispensed 5x MTase-Glo detection reagent (R) into the assay plate. The plate was covered with metal lids.
# 7; Incubation; 30 min; Incubate the assay plates at room temperature in the dark to allow for SAH to be converted to ADP.
# 8; Reagent; 5 uL; Dispense 5 uL of 1x MTase-Glo Detection Solution (R) to allow for ADP to be converted to ATP which was then detected with a luciferase reaction.
# 9; Centrifuge; 15 sec; Centrifuge the assay plate for 15 seconds at 1000 RPM.
# 10; Incubation; 30 min; Assay plates were incubation at room temperature in the dark.
# 11; Detection; Luminescence; Plates were read on ViewLux detector (PerkinElmer). Data were normalized to no-enzyme (0% activity) and no-inhibitor (DMSO; 100%) controls, and the resulting percent inhibition data were fitted to a 4-parameter Hill equation using GraphPad Prism.
# Potency means the concentration at half of the fitted maximal effect.
Structure (SMILES),Potency,"activity change, negative = inhibition"
Cc1cn([C@H]2C[C@H](N[S+](=O)([O-])Cc3ccc(Cl)cc3)[C@@H](CO)O2)c(=O)[nH]c1=O,–,1.89%
N#CSc1cc(SC#N)c(N)nc1N,7.8 µM (active),–
CCOC(=O)c1c(CNCc2ccccc2F)c2sc(C)cc2n1C,–,-4.22%
CS(=O)(=O)c1ccc(C(=O)OCC(=O)N2CCC(c3ccccc3)CC2)cc1[N+](=O)[O-],–,12.1%
CCOC(=O)C1CCN(C(=O)C(C)(C)NC(=O)Nc2ccc(F)c(F)c2)CC1,–,15.5%
CC(C)c1ccccc1-c1nc(NCc2ccc(-c3cccnc3)cc2)c2occc2n1,–,6.29%
Cc1c(Cl)cccc1NC(=O)N1CCN(C(=O)c2nsc3ccccc23)CC1,–,4.51%
CCN(CCCNC(=O)c1cc2c(=O)n(CC)c3ccccc3c2s1)Cc1ccccc1,79.4 µM (active),–
Cc1nc(-c2ccccc2C(C)C)nc(NCc2ccc(-c3cccnc3)cc2)c1C,–,6.7% [at 57.5 µM]
Fc1ccccc1-c1ccc(Nc2nc(-c3ccncc3)nc3ccccc23)cc1F,inactive,–
Nc1ccccc1N,22.4 µM (active),–
O=S(=O)(NCC1CN(S(=O)(=O)c2ccc3c(c2)OCCO3)C1)c1c(F)cccc1F,–,3.97%
CCOc1cccc(-c2cc(-c3n[nH]c(=O)n3CC)c3ccccc3n2)c1,–,-2.86%
[O-][n+]1onc(-c2ccccc2)c1CO,–,-13.1%
COc1ccc(C2Nc3cccc(OC)c3C(=O)N2Cc2ccccc2)cc1COc1ccc(NC(C)=O)cc1 (stereo unspecified),–,15.3%
O=C(CNC(=O)c1ccccc1)OC(C(=O)Nc1cc([N+](=O)[O-])ccc1F)c1ccccc1 (stereo unspecified),–,9.09%
O=S(=O)(Nc1cccc2ccccc12)c1ccc(NCc2ccc(Br)cc2O)cc1,–,-10.4%
COc1cc(NC(=O)c2cc3ccc4cccnc4c3[nH]2)cc(OC)c1OC,–,-10.6%
COc1ccc2c(c1)Cc1sc(NC(=O)c3ccccc3Br)nc1-2,50.1 µM (active),–

Structure (SMILES),Potency,"activity change, negative = inhibition"
CCN(CC)CCNC(=O)c1c(C)[nH]c(C=C2C(=O)Nc3ccc(F)cc32)c1C,44.1 µM (active),–
COc1ccc(-c2cncc(NC(=O)c3cccs3)c2)cc1OC,–,-13%
C=C1C[C@@H]2CC[C@@]34C[C@H]5O[C@H]6[C@@H](O3)[C@H]3O[C@H](CC[C@@H]3O[C@H]6[C@H]5O4)CC(=O)C[C@@H]3[C@@H](OC)[C@@H](C[C@H](O)CN)O[C@H]3C[C@H]3O[C@@H](CC[C@@H]1O2)C[C@@H](C)C3=C,–,19.2% [at 29.8 µM]
CCN(CCCNC(=O)Cn1ncc2c3ccccc3n(C)c2c1=O)Cc1ccccc1,–,4.28%
Cc1cc(N[S+](=O)([O-])c2ccc(NC(=O)Cc3ccc(F)c(C(F)(F)F)c3)cc2)no1,–,11.7%
CCCCc1nn2c(=O)cc(COC(=O)c3cccc(NC(=O)COc4ccccc4)c3)nc2s1,–,12.9%
COCC1CCCN(C(=O)CC(c2ccc3c(c2)OCO3)c2c(O)cc(OC)cc2OC)C1 (stereo unspecified),–,8.9% [at 228 µM]
Cc1cnc(-c2ccccc2C(C)C)nc1NCC1CCN(C)CC1,–,2.15% [at 57.5 µM]
Cc1ccccc1-c1ccc(NC(=O)c2cccs2)cn1,–,-4.12%
N#Cc1nc(Nc2cccc(Cl)c2)nc(NC2CCCC2)n1,–,-4.66%
CN(C)[S+](=O)([O-])c1ccc(-c2ccc(=O)n(CC(=O)NCCc3ccccc3)n2)cc1,–,4.09%
Cc1cc2c(s1)c1cnn(Cc3c(F)cccc3Cl)c(=O)c1n2C,–,12.9%
COc1ccc(C2Nc3ccccc3C(=O)N2Cc2cccc(OC)c2OC)cc1COc1c(C)cc(NC(C)=O)cc1C (stereo unspecified),–,-0.852%
C[C@H](NC(=O)c1c(N)nn2cccnc12)c1cc2cccc(C#Cc3cnn(C)c3)c2c(=O)n1-c1ccccc1,–,8.45% [at 57.5 µM]
CCOc1cc(CCNC(=O)c2cc3sccc3n2Cc2ccccc2)cc(F)c1OCC,–,13.1%
COc1ccc(C2Nc3ccccc3C(=O)N2Cc2ccccc2)cc1COc1ccc(C(N)=O)cc1 (stereo unspecified),–,16% [at 57.5 µM]
COc1ccc(NC(=O)c2cnn3c(-c4ccccc4)cc(C)nc23)cc1,–,0.228%
CCOc1ccccc1C(=O)Nc1ccc(S(=O)(=O)N2CCCCC2c2cccnc2)cc1 (stereo unspecified),79.4 µM (active),–
O=C(Cc1ccc(Cl)c(Cl)c1)Nc1ccc([S+](=O)([O-])Nc2cccc([N+](=O)[O-])c2)cc1,–,5.18%

Structure (SMILES),Potency,"activity change, negative = inhibition"
COc1cccc(C(=O)NC2CCN(C#N)CC2)c1,–,12.7%
FC(F)(F)c1cc(Cl)cc(-c2ccc(CNc3nc(-c4ccccc4C(F)(F)F)nc4ccccc34)cc2)c1,–,19.9%
O=C(Nc1nnc(-c2ccncc2)s1)Nc1cc(C(F)(F)F)ccc1F,–,4.26%
O=C(CNC(=O)c1ccc(Cl)cc1Cl)OC(C(=O)Nc1cc(C(F)(F)F)ccc1Cl)c1ccccc1 (stereo unspecified),–,14.1%
O=S(=O)(NCCCCCCNS(=O)(=O)c1c(F)cccc1F)c1ccc2c(c1)OCCO2,–,8.56%
Cc1ccc(OCCn2c(CCNC(=O)c3ccccc3C(F)(F)F)nc3ccccc32)cc1,–,7.93%
Cc1ccc(N[S+](=O)([O-])c2cc3c(cc2N[C@@H](C)CO)NC(=O)CC3)cc1N[C@@H](C)CO,–,-11.2%
O=C(Nc1nc(-c2ccccc2)cs1)c1ccccc1-n1cnnn1,–,-8.17%
CC(=O)Oc1ccccc1C(=O)Nc1ncc([N+](=O)[O-])s1,25.1 µM (active),–
O=C(Cc1ccccc1)Nc1sc2c(c1C(=O)Nc1ccc(Br)cc1)CCC2,–,12.1%
CCN(CC)c1ccc(NC(=O)CN(C)Cc2c(O)ccc3ccccc23)cc1,–,12.2%
COc1cc2ncnc(Nc3cccc(Cl)c3F)c2cc1OC(=O)N1CCN(C)C[C@H]1C,35.5 µM (active) and 39.8 µM (active),–
Cc1nn2c(=O)cc(COC(=O)c3cccc(NC(=O)COc4ccccc4Cl)c3)nc2s1,–,-5.59%
CN1CC[C@H](c2c(O)cc(O)c3c(=O)cc(-c4ccccc4Cl)oc23)[C@H](O)C1,31.6 µM (active),–
CC(=O)c1cccc(-c2ccc(-c3nc4ccccc4c(=O)[nH]3)o2)c1,–,-12.8%
COc1cccc(C(=O)Nc2ccc3oc(-c4ccc5ccccc5c4)nc3c2)c1,–,9.92%
O=C(NCc1nnc(C(=O)Nc2ccc(C(F)(F)F)cc2Cl)o1)c1ccccc1,inactive,–
N#CN1CCC(NS(=O)(=O)c2cccc(F)c2)C1 (stereo unspecified),–,0.651% [at 57.5 µM]
